Source: PubChem BioAssay (NCATS)
Results filed as inconclusive are left out. Calls of active or inactive are those of the source. Calls follow the shape of the dose curve; as a rule, active = well fitted cell-killing curve with a large enough effect; inconclusive = small, poorly fitted or top-dose-only effect; inactive = no such curve, though single readings can be large or run the other way.

assay: qHTS of pediatric cancer cell lines to identify multiple opportunities for drug repurposing: Primary screen for NB-EBc1 cells (AID 1347095); conditions: NB-EBc1 neuroblastoma viability, CellTiter-Glo luminescence, 48 h; series mostly up to 46 µM; activity change, negative = cytotoxic: at the top concentration
Description: Drug repurposing or repositioning has been offered as a strategy for drug development in oncology programs. This approach has special potential for childhood cancers and other rare or orphan diseases, where the expected return on new drug development has been a disincentive to pharmaceuticals. […] In this project we exploit the poly-pharmacology of drugs to discover new indications via phenotypic screening of a panel of 19 well-characterized cell lines derived from solid tumors seen in children and adolescents. The goal is to identify approved drugs with previously unrecognized anticancer properties that has the potential to reveal new mechanisms and biological processes involved in carcinogenesis or drug resistance. We employed a titration-based paradigm (quantitative high-throughput screening or qHTS), where all compounds were tested at multiple concentrations for their effect on cell viability. Concentration-response curves (CRCs) were derived directly from the primary screen, and both potency and efficacy values were used to identify compounds with robust bioactivity profiles. We screened the NIH Chemical Genomics Center (NCGC) Pharmaceutical Collection (NPC) and Mechanism Interrogation Plate (MIPE) small molecule collections of approved and investigational compounds against these cell lines; and measured metabolically active cells after 48 hours of compound treatment as a proxy for cell viability. […] Assay Submitter: Nathalia J. Martinez, National Center for Advancing Translational Sciences, National Institutes of Health, Rockville, MD, USA; email: natalia.martinez@nih.gov Shen, M et al. Quantitative high-throughput phenotypic screening of pediatric cancer cell lines identifies multiple opportunities for drug repurposing. Oncotarget 2017 Dec 19;9(4):4758-4772. PMID 29435139.
The cells were obtained from University of North Carolina (UNC), Pediatric Preclinical Testing Program (PPT), and Coriell Institute (CI). qHTS cell viability assay: Cells were assayed in growth media at a density of 500-1,000 cells/well. Five microliters of cells were dispensed into 1,536-well, white, solid-bottom, TC-treated plates (Greiner Bio One) using a multidrop dispenser and incubated at 37 degrees C, 5% CO2, under a humidified atmosphere for 5 hours. Twenty-three nanoliters of compounds and controls (neutral control DMSO or positive control bortezomib at final concentration of 2.3 µM) were subsequently transferred by Kalypsys pintool. For primary screens, the MIPE collection was tested at 11-point dilutions (final concentrations range from 0.78 nM to 46 µM) and the NPC collection at 8-point dilutions (final concentrations range from 0.59 nM to 46 µM). Compounds tested in follow-up screens were assayed at 11-point dilutions. Cells were incubated for 48 hours, followed by addition of 3 µL of CellTiter-Glo (Promega). After a 15 min incubation at room temperature, samples were analyzed for luminescence intensity using a ViewLux High-throughput CCD imager equipped with clear filters.
Potency is read from the fitted curve at half-maximal effect.

Structure (SMILES) | activity change, negative = cytotoxic | Potency
CNc1nc(Nc2ccc(C(=O)N3CCOCC3)cc2OC)ncc1Cl | 14% (inactive) | 
CCCCCCCCCCCCCCCC(=O)O[C@H]1[C@@H](O)[C@@H](O)[C@@H]([C@H](NC(=O)[C@@H]2C[C@@H](CCC)CN2C)[C@H](C)Cl)O[C@@H]1SC | 15.7% (inactive) | 
O=c1[nH]c(=O)n([C@H]2C[C@@H](O)[C@@H](CO)O2)cc1I | -3.08% (inactive) | 
C=C1c2cccc(O)c2C(O)=C2C(=O)[C@@]3(O)C(O)=C(C(N)=O)C(=O)[C@@H](N(C)C)[C@@H]3[C@@H](O)[C@H]12 | 49.9% (inactive) | 
Cc1cnc(-c2cc(N3CCN(C(=O)CCS(C)(=O)=O)CC3)ncc2Cl)c(C)c1 | -0.454% (inactive) | 
CCNC(=O)[C@H]1O[C@@H](n2cnc3c(N)nc(NCCc4ccc(CCC(=O)O)cc4)nc32)[C@H](O)[C@H]1O | 19.1% (inactive) | 
O=C1CCCC(=O)C1C(=O)c1ccc(C(F)(F)F)cc1[N+](=O)[O-] | 1.97% (inactive) | 
CCN(CC)CCCCNc1nc2cc(Cl)c(Cl)cc2nc1-c1ccc(-c2cccs2)s1 |  | 20.9 µM (active)
CO[C@H]1/C=C\O[C@@]2(C)Oc3c(C)c(O)c4c(O)c(c5c(nc6cc(C)ccn65)c4c3C2=O)NC(=O)C(C)=CC=C[C@H](C)[C@H](O)[C@@H](C)[C@@H](O)[C@@H](C)[C@H](OC(C)=O)[C@H]1C | 0.589% (inactive) | 
C[C@@]1(C(=O)Nc2ccc(F)nc2)CCCN1c1nc(Nc2cc(C3CC3)[nH]n2)c2cccn2n1 |  | 0.0264 µM (active)
CC1(COc2ccc3c(c2)ncn3-c2ccc3cccc(N4CCC(N)CC4)c3n2)COC1 |  | 0.001 µM (active)
C=CCc1cccc(C=NNC(=O)CN2CCN(Cc3ccccc3)CC2)c1O |  | 5.9 µM (active)
CN[C@@H](C)[C@H]1[C@H](O)C[C@@]2(C)[C@@H]3CC[C@H]4C(C)(C)[C@@H](NC)CC[C@@]45C[C@@]35CC[C@]12C | -6.5% (inactive) | 
CC(C)[C@H](O)C(=O)N[C@@H](C)C(=O)N[C@@H]1C(=O)N(C)CCc2ccccc21 | -7.59% (inactive) | 
C[C@@]1(c2cc(-c3cncnc3)c(F)cc2F)CCSC(N)=N1 |  | 8.33 µM (active)
O=C(CO)N1CCC(c2[nH]nc(-c3ccc(Cl)cc3)c2-c2ccncn2)CC1 | 6.49% (inactive) | 
COc1c(C)c2c(c(O)c1CC=C(C)CCC(=O)OCCN1CCOCC1)C(=O)OC2 |  | 0.59 µM (active)
CN1CC(=O)N2C(Cc3c([nH]c4ccccc34)[C@H]2c2ccc3c(c2)OCO3)C1=O (stereo not given in full) | -11.5% (inactive) | 
COc1ccc(C=CC(=O)Nc2ccccc2C(=O)O)cc1OC | 9.45% (inactive) | 
CON(C)C(=O)N1N=C(c2cc(F)ccc2F)S[C@]1(CCCN)c1ccccc1 |  | 0.001 µM (active)

Structure (SMILES) | activity change, negative = cytotoxic | Potency
CC(=O)OCC(=O)[C@@]1(O)CC[C@H]2[C@@H]3CCC4=CC(=O)C=C[C@]4(C)[C@@H]3[C@@H](O)C[C@@]21C | 20.9% (inactive) | 
CN1CCN2c3ncccc3Cc3ccccc3C2C1 (stereo not given) | 2.54% (inactive) | 
CCC(=O)NCC[C@@H]1CCc2ccc3c(c21)CCO3 | 17.5% (inactive) | 
CC=C1C2C=C(C)CC1(N)c1ccc(=O)[nH]c1C2 (stereo not given) | -2.3% (inactive) | 
COc1ccc(-c2cc(=O)c3c(O)cc(O[C@@H]4O[C@H](CO[C@@H]5O[C@@H](C)[C@H](O)[C@@H](O)[C@@H]5O)[C@@H](O)[C@H](O)[C@@H]4O)cc3o2)cc1O | 22.5% (inactive) | 
CC(C)N(CCCNC(=O)Nc1ccc(C(C)(C)C)cc1)C[C@H]1O[C@@H](n2cc(Br)c3c(N)ncnc32)[C@H](O)[C@H]1O | -12.8% (inactive) | 
CCCCC(F)(F)[C@@]1(O)CC[C@H]2[C@H](CC(=O)[C@@H]2CCCCCCC(=O)O)O1 | 24.7% (inactive) | 
Cc1[nH]c(C=C2C(=O)Nc3ccc(S(=O)(=O)N(C)c4cccc(Cl)c4)cc32)c(C)c1C(=O)N1CCN(C)CC1 |  | 14.8 µM (active)
Cn1cc(-c2ccc3nnc(Sc4ccc5ncccc5c4)n3n2)cn1 | 31.1% (inactive) | 
CN1CCN(c2cccc(Nc3nc4c(-c5ccc(S(C)(=O)=O)cc5)cccn4n3)c2)CC1 | -1.35% (inactive) | 
CN(C)CCN(C)C(=O)c1ccc(NC(=O)Nc2ccc(-c3nc(N4CCOCC4)c4ccn(CC(F)(F)F)c4n3)cc2)cc1 |  | 0.935 µM (active)
COc1ccc(CCN(C)CCCOc2ccc(S(=O)(=O)c3[nH]c4ccccc4c3C(C)C)cc2)cc1OC |  | 20.9 µM (active)
Nc1ccc(-c2ccc3ncc4ccc(=O)n(-c5cccc(C(F)(F)F)c5)c4c3c2)cn1 |  | 0.0118 µM (active)
CN1CCC[C@H]1CCO[C@](C)(c1ccccc1)c1ccc(Cl)cc1 | -13% (inactive) | 
CC1(C)CC(=O)c2c(C(F)(F)F)nn(-c3ccc(C(N)=O)c(NC4CCC(O)CC4)c3)c2C1 (stereo not given) |  | 0.148 µM (active)
O=C(Nc1ncc(SCCN2CCCC2)s1)[C@]1(c2ccc(S(=O)(=O)C3CC3)cc2)C[C@@H]1C1CCCCC1 |  | 26.4 µM (active)
N#CC(c1ccc(Cl)cc1)c1c(Cl)cc(-n2ncc(=O)[nH]c2=O)cc1Cl (stereo not given) |  | 8.33 µM (active)
O=C(O)C1=NC(C(=O)O)CC(C=CN2c3cc(O)c(OC4OC(CO)C(O)C(O)C4O)cc3CC2C(=O)O)=C1 (stereo not given) | -1.15% (inactive) | 
CCOC(=O)[C@H]1O[C@H]1C(=O)N[C@@H](CC(C)C)C(=O)NCCC(C)C | 23.4% (inactive) | 
COc1ccc2c(c1)c(C1=C(c3c[nH]c4ccccc34)C(=O)NC1=O)cn2CCCN(C)C |  | 20.9 µM (active)
